Test results from PubChem BioAssay (Tox21).
Inconclusive results are not listed. The source made the active and inactive calls. Unless noted, calls follow the shape of the dose curve; as a rule, active = well fitted curve in the direction sought with a large enough effect in the repeat runs; inconclusive = weak or mixed curves; inactive = no such curve, though single readings can be large; an effect the other way counts as inactive or inconclusive.

Key:
[1] = target: Thyrotropin receptor (Homo sapiens) (UniProt P16473); assay: qHTS assay to identify small molecule agonists of the thyroid stimulating hormone receptor (TSHR) signaling pathway (AID 1224843; calls by dose curve; also: nearly all actives have a fitted effect of over 45% in size)
Thyrotropin receptor (Homo sapiens), sequence (P16473 whole entry, looked up): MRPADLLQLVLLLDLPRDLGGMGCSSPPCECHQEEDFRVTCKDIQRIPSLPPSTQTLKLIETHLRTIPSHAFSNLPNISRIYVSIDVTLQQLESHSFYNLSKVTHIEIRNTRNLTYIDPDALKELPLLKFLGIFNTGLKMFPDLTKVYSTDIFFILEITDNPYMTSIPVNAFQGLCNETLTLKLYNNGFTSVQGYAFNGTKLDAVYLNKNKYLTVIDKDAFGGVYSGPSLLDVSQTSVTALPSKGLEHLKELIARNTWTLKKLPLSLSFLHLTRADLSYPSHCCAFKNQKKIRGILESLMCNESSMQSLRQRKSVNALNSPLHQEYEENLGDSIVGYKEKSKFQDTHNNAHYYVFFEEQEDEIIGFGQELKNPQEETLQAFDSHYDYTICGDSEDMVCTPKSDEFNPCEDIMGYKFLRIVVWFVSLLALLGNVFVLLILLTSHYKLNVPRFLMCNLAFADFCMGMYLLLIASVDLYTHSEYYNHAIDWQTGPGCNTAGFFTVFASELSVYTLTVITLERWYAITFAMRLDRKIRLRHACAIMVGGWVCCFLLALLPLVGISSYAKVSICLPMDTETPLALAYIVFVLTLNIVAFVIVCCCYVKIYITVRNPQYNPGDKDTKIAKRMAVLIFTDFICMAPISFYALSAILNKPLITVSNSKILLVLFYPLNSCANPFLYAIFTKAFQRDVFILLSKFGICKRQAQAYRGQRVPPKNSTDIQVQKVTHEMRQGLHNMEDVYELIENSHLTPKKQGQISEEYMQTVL
In short: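 Screening of the Tox21 10K collection used HEK293 cells engineered with TSHR at 800 cells per well. After a 30-min room-temperature compound exposure, HTRF cAMP reagents were added and fluorescence recorded 1 h later.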

[2] = qHTS assay to identify small molecule agonists of the hypoxia (HIF-1) signaling pathway - cell viability counter screen (AID 1224844; calls by dose curve; also: nearly all actives have a fitted effect of over 50% in size)
In short: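 Cells (HRE-bla ME-180, 2,000 per well) sat 5 hrs at 37C, got compound for 17 hrs, were read for CCF4-AM FRET, and were finally lysed with CellTiter-Glo for a 30 min room-temperature luminescence read.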

[3] = qHTS assay to identify small molecule agonists of H2AX (AID 1224845; active = well fitted activation curve with a large enough effect in the signal ratio in the repeat runs, not every such curve was filed as active; the % refers to the signal ratio)
In short: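 Phospho-H2AX Ser139 measured by HTRF (ex 320 nm; em 665 and 620 nm) after 24 hr antibody incubation. Compounds, 15 concentrations, 0.76% DMSO, were applied to CHO-K1 cells for 3hr at 37C before lysis.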

[4] = qHTS assay to identify small molecule agonists of the hypoxia (HIF-1) signaling pathway (AID 1224846; active = well fitted activation curve with a large enough effect in the signal ratio in the repeat runs, not every such curve was filed as active; the % refers to the signal ratio)
In short: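 A low-serum medium (0.5% dialyzed FBS) holding 2,000 HRE-bla ME-180 cells per well is preincubated for 5 hrs, dosed with compounds by pintool, and kept a further 17 hrs at 37C, 5% CO2 before CCF4-AM FRET detection of beta-lactamase.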

[5] = qHTS assay to identify small molecule agonists of H2AX - cell viability counter screen (AID 1224847; calls by dose curve;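 also: wild-type CHO-K1 cells; top concentration of the series differs between compounds; nearly all actives have a fitted effect of over 30% in size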)
In short: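 After overnight plating of 1000 CHO-K1 cells per well, a 15-concentration compound series was applied for 3 hr at 37C. Luminescence from CellTiter-Glo, read following 30 min at room temperature, reflected cell viability.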

[6] = qHTS assay to identify small molecule antagonists of the estrogen related receptor (ERR) signaling pathway from Tox21 library (AID 1224848); also: nearly all actives have a fitted effect of over 50% in size; also: potency is read from the fitted curve at half-maximal effect
In short: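 Antagonist-mode screen of the Tox21 10K library in an NTP-provided ERR reporter cell line; 18 h compound exposure at 37 C, luminescence measured with ONE-Glo.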

[7] = qHTS assay to identify small molecule agonists of the estrogen related receptor (ERR) signaling pathway from Tox21 library (AID 1224849; calls by dose curve; also: nearly all actives have a fitted effect of over 15% in size); settings: ERR reporter cell line, ONE-Glo luciferase, 18 h; at 92.4 µM (top of the series) unless noted
In short: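 Screening used an NTP-provided ERR luciferase cell line. Compounds in DMSO were added 6 h after seeding and left 18 h at 37 C before a 30 min ONE-Glo step and luminescence reading.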

[8] = qHTS RealTime-Glo MT Cell Viability Assay in HEK293 cells - 32 hour (AID 1224868); also: nearly all actives have a fitted effect of over 50% in size; also: potency is read from the fitted curve at half-maximal effect; as to activity change, negative = cytotoxic: top concentration of the series differs between compounds
In short: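 Quantitative high-throughput screen of the Tox21 10K library in HEK293: cells and RealTime-Glo reagents plated together, compound added at 5 h, luminescence monitored through 40 h at 37 C.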

[9] = A CellTox Green Cytotoxicity Assay to monitor cytotoxicity in HEK293 cells - 0 hour (AID 1224869); also: nearly all actives have a fitted effect of over 50% in size
In short: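 Fluorescence intensity, read at 0, 8, 16, 24, 32 and 40 h of compound treatment, reflected dye binding to DNA of dead HEK293 cells; compounds (23 nL, DMSO) were added 5 h after plating cells with reagent.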

[10] = qHTS RealTime-Glo MT Cell Viability Assay in HepG2 cells - 24 hour (AID 1224867); also: nearly all actives have a fitted effect of over 50% in size
In short: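 Compound treatment began 5 h after plating HepG2 cells (600/well) with NanoLuc luciferase and prosubstrate. Plates stayed at 37 C for 40 h; luminescence was captured at six time points, 0 h through 40 h.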
% is scaled to controls: 0 for no effect and ±100 for the full control effect.

COC(=O)[C@H]1[C@H]2C[C@@H]3c4[nH]c5cc(OC)ccc5c4CCN3C[C@H]2C[C@@H](OC(=O)COc2ccc(OC)cc2)[C@@H]1OC
inactive: outcome [1] | Potency [2] | outcome [3] | outcome [4] | Potency [5] | Potency [6] | activity change, positive = activation [7] -9.01% [at 42.5 µM] | Potency [8] | Potency [9]

C=C(C)C(=O)OCCCCCCCCCCCCCCCCCC
inactive: activation [1] -1.44% [at 19 µM] | activity change, negative = cytotoxicity [2] 5.2% [at 15.8 µM] | activation (H2AX phosphorylation) [3] 0.951% [at 31.6 µM] | activation [4] -0.144% [at 15.8 µM] | activity change, negative = cytotoxicity [5] 1.51% [at 31.6 µM] | activity change, negative = cytotoxicity [10] 4.54% [at 15.8 µM] | activity change, negative = cytotoxic [8] 4.26% [at 15.8 µM] | cytotoxicity [9] 2.77% [at 15.8 µM]

O=C(O)c1ccccc1-c1ccc(C(F)(F)F)cc1
inactive: outcome [1] | Potency [2] | outcome [3] | outcome [4] | Potency [5] | outcome [10] | Potency [8] | Potency [9]

NC(=S)Nc1cccc2ccccc12
inactive: activation [1] 1.3% [at 8.39 µM] | activity change, negative = cytotoxicity [2] -3.12% [at 6.97 µM] | activation (H2AX phosphorylation) [3] 4.19% [at 14 µM] | activation [4] 1.15% [at 7.01 µM] | activity change, negative = cytotoxicity [10] 1.73% [at 6.97 µM] | activity change, negative = cytotoxic [8] 15.6% [at 6.97 µM] | cytotoxicity [9] 0.823% [at 6.97 µM]

CCOC(=O)[C@H](CCc1ccccc1)N[C@@H](C)C(=O)N1CCC[C@H]1C(=O)O
inactive: outcome [1] | Potency [2] | outcome [3] | Potency [5] | Potency [6] | activity change, positive = activation [7] 3.79% [at 42.5 µM] | outcome [10] | Potency [8] | Potency [9]

COC(C(=O)O)c1ccccc1 (stereo unspecified)
inactive: outcome [1] | Potency [2] | outcome [3] | outcome [4] | Potency [5] | Potency [8] | Potency [9]

NC(=O)c1c(Cl)cccc1Cl
inactive: outcome [1] | Potency [2] | outcome [3] | outcome [4] | Potency [6] | activity change, positive = activation [7] -1.3% | outcome [10] | Potency [8] | Potency [9]

COc1cccc(OC)c1
inactive: outcome [1] | Potency [2] | outcome [3] | outcome [4] | outcome [10] | Potency [8] | Potency [9]

C=CC(=O)OCCCCCC
inactive: outcome [1] | Potency [2] | outcome [3] | outcome [4] | Potency [5] | Potency [8] | Potency [9]

C#CC(C)(O)CC(C)C (stereo unspecified)
inactive: outcome [1] | Potency [2] | outcome [3] | outcome [4] | Potency [6] | activity change, positive = activation [7] 13.6% | outcome [10] | Potency [8] | Potency [9]

C#CC(O)C(CC)CCCC (stereo unspecified)
inactive: outcome [1] | Potency [2] | outcome [3] | outcome [4] | Potency [5] | Potency [8] | Potency [9]

CCCCc1ccc2cccc(S(=O)(=O)O)c2c1
inactive: outcome [1] | Potency [2] | outcome [3] | outcome [4] | Potency [6] | activity change, positive = activation [7] -0.296% | outcome [10] | Potency [8] | Potency [9]

Fc1ccccc1-c1ccccc1
inactive: outcome [1] | Potency [2] | outcome [3] | outcome [4] | Potency [8] | Potency [9]

CO[Si](OC)(OC)OC
inactive: outcome [1] | Potency [2] | outcome [3] | outcome [4] | Potency [5] | outcome [10] | Potency [9]

CC12CCC(CC1=O)C2(C)C (stereo unspecified)
inactive: outcome [1] | Potency [2] | outcome [3] | outcome [4] | Potency [6] | activity change, positive = activation [7] 2.86% | outcome [10] | Potency [8] | Potency [9]

CCCCCCOC(=O)CC(CC(=O)OCCCCCC)(OC(=O)CCC)C(=O)OCCCCCC
inactive: outcome [1] | Potency [2] | outcome [3] | outcome [4] | Potency [6] | activity change, positive = activation [7] -12.6% | outcome [10] | Potency [8] | Potency [9]

OCCN1C[C@H](O)[C@@H](O)[C@H](O)[C@H]1CO
inactive: outcome [1] | Potency [2] | outcome [3] | outcome [4] | Potency [5] | Potency [8] | Potency [9]

CCCC(C)CO (stereo unspecified)
inactive: outcome [1] | Potency [2] | outcome [3] | outcome [4] | outcome [10] | Potency [8] | Potency [9]

CN(C)N=Nc1ccccc1
inactive: outcome [1] | Potency [2] | outcome [3] | outcome [4] | Potency [6] | activity change, positive = activation [7] 9.49% | outcome [10] | Potency [8] | Potency [9]

c1cc(CN2CCCCC2)cc(OCCCNc2nc3ccccc3s2)c1
inactive: outcome [1] | Potency [2] | outcome [3] | outcome [4] | activity change, positive = activation [7] -31.8% [at 42.5 µM] | Potency [9]
active: Potency [6] 23.7 µM | Potency [8] 9.52 µM

CCn1c(=O)c2c(nc(/C=C/c3ccc(OC)c(OC)c3)n2C)n(CC)c1=O
inactive: outcome [1] | Potency [2] | outcome [3] | outcome [4] | activity change, positive = activation [7] -35.7% [at 42.5 µM] | Potency [9]
active: Potency [6] 21.1 µM | Potency [8] 1.69 µM

CC(C)CCCCCCN
inactive: outcome [1] | Potency [2] | outcome [3] | outcome [4] | outcome [10] | Potency [8] | Potency [9]

C=CCn1c(=O)n([C@@H]2O[C@H](CO)[C@@H](O)[C@H]2O)c2nc(N)[nH]c(=O)c21
inactive: outcome [1] | Potency [2] | outcome [3] | outcome [4] | Potency [8] | Potency [9]

Cn1cnc2c(=O)[nH]c(N)nc21
inactive: outcome [1] | Potency [2] | outcome [3] | outcome [4] | Potency [5] | outcome [10] | Potency [8] | Potency [9]

COc1ccc(NC(C)=O)cc1
inactive: outcome [1] | Potency [2] | outcome [3] | outcome [4] | Potency [5] | Potency [8] | Potency [9]

N#CCN(CC#N)CCN(CC#N)CC#N
inactive: outcome [1] | Potency [2] | outcome [3] | outcome [4] | Potency [8] | Potency [9]

CCCCCCCCCCCCCCCCCCOCC(O)CO (stereo unspecified)
inactive: outcome [1] | Potency [2] | outcome [3] | outcome [4] | Potency [5] | Potency [8] | Potency [9]

CC(C=O)Cc1ccc(C(C)C)cc1 (stereo unspecified)
inactive: outcome [1] | Potency [2] | outcome [3] | outcome [4] | outcome [10] | Potency [8] | Potency [9]

NC(=O)c1ncn([C@@H]2O[C@H](CO)[C@@H](O)[C@H]2O)c1N
inactive: outcome [1] | Potency [2] | outcome [3] | outcome [4] | outcome [10] | Potency [8] | Potency [9]
